# GLS inhibitor: inhibitors of human glutaminase (GLS) | O94925 | GLS enzymatic activity, qHTS titration | Potency, µM (titrated, usually from 45.5 µM), inactives show at the highest dose activity change, negative = inhibition, actives largely listed as inhibitors | 410,000 tested, 0.21% active; note: % is set by controls: 0 for no effect and ±100 for the full control effect
#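 hKGA; 45 mM KH2PO4 pH 8.2 + 0.02% Tween-20; cpd via pin tool; 1 mM Gln soln; GluOx/HRP/Amplex Red; RT 30 min; fluor. t0 & final.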
# G9a block: blocks human histone lysine methyltransferase G9a; Q96KQ7; G9a H3K9 monomethylation, AlphaScreen, 2 h; Potency, µM (doses to about 102 µM), for the others: top-dose activity, negative = inhibition, usual class: inhibitors; 350,000 tested, 8.8% active; AID 504332; note: % is set by controls: 0 for no effect and ±100 for the full control effect; nearly all actives have a fitted effect of over 75% in size
# Target sequence (Q96KQ7 913-1193 limits assumed): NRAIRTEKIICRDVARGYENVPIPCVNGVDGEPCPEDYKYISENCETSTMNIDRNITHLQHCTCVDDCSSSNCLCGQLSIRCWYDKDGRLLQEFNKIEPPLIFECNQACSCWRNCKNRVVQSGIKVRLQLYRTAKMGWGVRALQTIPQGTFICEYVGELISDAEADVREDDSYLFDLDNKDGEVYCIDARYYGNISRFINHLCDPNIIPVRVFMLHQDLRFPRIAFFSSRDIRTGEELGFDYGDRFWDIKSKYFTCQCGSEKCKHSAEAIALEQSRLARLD
#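 Methyltransferase reactions run at room temperature for 2 h (20 nM enzyme, 500 nM biotin-H3K9 peptide, 20 uM SAM) after a 15 min compound preincubation; product detected by AlphaScreen beads and anti-H3K9me1 antibody.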
# HP1b binding inh: blocks HP1-beta chromodomain binding to methylated histone tails | AlphaScreen HP1-beta / biotin-H3K9me3 peptide binding | P83916 | 390,000 tested, 0.56% active | Potency, µM (top dose mostly 114 µM), without a hit: at the top dose activity change, negative = inhibition, hits mostly inhibitors; note: nearly all actives have a fitted effect of over 70% in size
# Target sequence (P83916 whole entry, looked up): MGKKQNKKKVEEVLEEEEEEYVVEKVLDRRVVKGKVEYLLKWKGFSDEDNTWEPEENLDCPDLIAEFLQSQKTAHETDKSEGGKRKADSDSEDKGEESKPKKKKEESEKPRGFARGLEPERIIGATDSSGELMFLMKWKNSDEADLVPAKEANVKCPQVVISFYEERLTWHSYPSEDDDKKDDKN
#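 Compound inhibition of the preformed complex between 50 nM HP1-beta and 50 nM biotinylated H3K9me3 peptide was read by AlphaScreen. Buffer was PBS pH 7.4 with 0.01% Tween-20. Incubations ran 30 min at room temperature, with 10 ug/mL donor/acceptor beads.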
# JMJD2A Tudor: blocks the human JMJD2A Tudor domain | AlphaScreen JMJD2A-Tudor / H3K4me3 peptide binding | 390,000 tested, 4.4% active | Potency, µM (highest dose often 114 µM), without a hit: at the highest dose activity change, negative = inhibition, actives largely listed as inhibitors; note: % is set by controls: 0 for no effect and ±100 for the full control effect; nearly all actives have a fitted effect of over 50% in size
# BAZ2B inh: inhibitors of human BAZ2B bromodomain. AlphaScreen BAZ2B-H3K14Ac peptide displacement. 360,000 tested, 4.4% active. Q9UIF8. Potency, µM (top dose mostly 114 µM), for inactives: at the top dose activity change, negative = inhibition, hits mostly inhibitors; note: % is set by controls: 0 for no effect and ±100 for the full control effect; nearly all actives have a fitted effect of over 60% in size
#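 Inhibition is scored as reduced AlphaScreen emission. The BAZ2B/b-H3(5-23)K14Ac complex (50 nM each) in PBS pH 7.4, 0.01% Tween-20 meets compound (up to 110 uM) for 30 min at RT before bead addition.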
# The depositor's hits bear a star; ? = inconclusive; . = no result given; ! = not confirmed by another sample; [ ] = dose if it differs, or a comment. Rows were chosen to be rich in hits. Some 10% of all compounds tested hit in one or more screens of this group. Calls come from the whole dose curve; as a rule, active = well fitted curve in the direction sought with a large enough effect; inconclusive = small, poorly fitted or top-dose-only effect, or another doubt; inactive = no such curve, though single readings can be large; an effect the other way counts as inactive or inconclusive. Potency is the fitted concentration of half-maximal effect.
SMILES,GLS inhibitor,G9a block,HP1b binding inh,JMJD2A Tudor,BAZ2B inh
O=[N+]([O-])c1ccc(N/N=C/c2sc(N3CCOCC3)nc2-c2ccccc2)c(S(=O)(=O)Nc2ccccc2Cl)c1,-4%,71µM*,-9%,-32%,?
CC(=C\C(=O)O)/C(=C/c1ccccc1)C(=O)O,-9%,24%[0.501 µM],49%,-19%,-11%
Cc1ccc(Nc2ccc(C(F)(F)F)cc2[N+](=O)[O-])cc1,1%,3.2µM*,?,?,?
Cc1nc2sc(C(c3ccco3)N3CC(C)OC(C)C3)c(O)n2n1 (centres undefined),3%,25µM*,34%,-21%,1%
CSc1nncc(/C(C)=N\Nc2ccccc2C)n1,-4%,2.5µM*,-21%,-29%,-2%
COc1ccc(NC(=O)C(NC(C)=O)C(=O)NCc2ccccc2)cc1 (centres undefined),-3%,-27%[59 µM],20%,9%,11%
COc1ccc(NC(=O)N(C)C[C@H]2Oc3ccc(NS(=O)(=O)c4cccs4)cc3C(=O)N([C@H](C)CO)C[C@@H]2C)cc1,3%,.,101%,-15%,.
COc1ccc(N2CC(C(=O)N/N=C/c3cc([N+](=O)[O-])ccc3O)CC2=O)cc1 (centres undefined),-5%,-37%,47%,79µM*,35µM*
Cc1ccc(-c2nc3cnccn3c2Nc2ccc(C(C)C)cc2)o1,.,.,?,45µM*,.
COc1ccc(OC)c(NCc2cccn2-c2nnc(N3CCCCC3)s2)c1,6%,8.9µM*,?,50µM*,-37%[57.1 µM]
Cc1nc(SCC(=O)Nc2ccccc2)c2oc3ccccc3c2n1,1%,-5%,33%,-8%,-3%
COc1ccc2nc(/N=C/c3cccc(OC)c3O)sc2c1,33%,19%,15%,-11%,-15%
O=C1CC(N2CCN(Cc3ccc4c(c3)OCO4)CC2)C(=O)N1c1cccc(Cl)c1 (centres undefined),-18%,-46%[59 µM],8%,-11%,11%
CC(C)c1nc2ccc(C(=O)NCc3ccc(N(C)C)cc3)cc2o1,14%,16µM*,1%[57 µM],?,?
CCc1ccccc1NC(=O)CSC1=C(C#N)C(c2ccc(O)c(OC)c2)C2=C(CCCC2=O)N1 (centres undefined),?,8.9µM*,-27%,-18%[11.4 µM],-34%
O=C(Nc1cccc(S(=O)(=O)NC2=NCCC2)c1)c1ccc(OC(F)F)cc1,0%,?,31%,-13%,-3%
Cc1ccc(NC(=S)NNC(=S)Nc2ccc(C)cc2)cc1,24%,.,-12%,-29%,.
CN(C)c1oc(-c2ccc(OCc3ccccc3)cc2)nc1C#N,-1%,11µM*,?,?,?
CC1(C)O[C@H]2OC([C@H](O)CON3C(=O)c4ccccc4C3=O)[C@H](O)[C@H]2O1 (some centres undefined),1%,45µM*,18%,-33%,-31%
COc1ccc(C2NC(=O)NC(C)=C2C(=O)Nc2ccccc2)cc1OC (centres undefined),-10%,-5%[59 µM],32%,-16%,0%
O=C(NCC1CCCO1)c1nn2c(C(F)(F)F)cc(-c3cccs3)nc2c1Br (centres undefined),4%,20%,14%,-10%,6%
CN(C)CCCn1c(SCC(=O)Nc2nc(-c3cccc(Br)c3)cs2)nc2ccccc2c1=O,0%,?,?,40µM*,?
N#Cc1ccc(-c2ccco2)nc1SCc1ccccc1,4%,28µM*,42%,84%,18%
CCc1ccc(Nc2n[n+](-c3ccccc3)c(/C=C/c3ccccc3)s2)cc1,.,40µM*,.,.,28µM*
C=CCNC(=O)c1sc(=S)n(-c2ccc(C(=O)OCC)cc2)c1N,-2%,3.2µM*,?,?,?
SMILES,GLS inhibitor,G9a block,HP1b binding inh,JMJD2A Tudor,BAZ2B inh
CCc1ccc(OCc2ccccc2C(=O)Nc2ccc3nc(C)cc(N)c3c2)cc1,.,-42%[59 µM],.,.,.
N#CC1=C(N)SC(N)=C(C#N)C1c1ccc([N+](=O)[O-])cc1,-29%,8.9µM*,-37%,56µM*,-37%
NS(=O)(=O)c1cccnc1Nc1cccc(C(F)(F)F)c1,16%,1%[59 µM],2%,7%,3%
O=c1c2sc3ccccc3c2n(Cc2cccc(Cl)c2)c(=O)n1Cc1ccco1,-7%,-32%[59 µM],4%,-23%,-19%
c1ccc(Nc2nc(N3CCOCC3)nc(N3CCOCC3)n2)cc1,-1%,?,11%,-13%,11%
O=C(NCc1ccccc1)c1cc(C2COCCN2S(=O)(=O)c2ccccc2)on1 (centres undefined),7%,.,.,.,.
CC(C)Cn1c(SC(C)C(=O)Nc2ccc(N3CCOCC3)cc2)nc2ccccc21 (centres undefined),11%,?,?,?,35µM*
COC(=O)C(=N/Nc1ccccc1C(=O)OC)/C(C)=N/O,2%,50µM*,13%,3%,-15%
CN1N=C(c2ccc(F)c(F)c2)CSC1=NCc1ccccc1,0%,177%,42%,5%,183%
COc1ccc(/C=C/C(=O)c2ccc3ccccc3c2O)cc1CN1CCOCC1,-12%,6.3µM*,?,?,14µM*
CCCn1cc2c(c1-c1ccc(C)cc1)c(=O)n(C)c(=O)n2C,-1%,.,22%,-22%,?
CCOc1ccc(NC(=O)CN(C)C(=O)c2cccc3ccccc23)cc1OCC,4%,-7%,9%,-19%,-9%
O=C(NCc1cccnc1)/C(=C\c1ccc(-c2ccc(Br)cc2)o1)S(=O)(=O)c1ccccc1,8%,14µM*,-5%,?,?
O=C(C1=C[C@H](c2ccc3c(c2)OCO3)C[C@H](OCc2ccc(CO)cc2)O1)N1CCN(Cc2ccc3c(c2)OCO3)CC1,-2%,-23%[59 µM],4%,?,-36%
CCCC1C(c2ccco2)NC(c2ccco2)CC1(C)O (centres undefined),21%,6.3µM*,?,3.5µM*,.
Cc1ccc(OCC(O)CN2CCOCC2)c(C)c1 (centres undefined),2%,89µM*,1%,89µM*,-36%
O=C(C1=C(O)C(=O)N(Cc2ccco2)C1c1cccnc1)c1cc2ccccc2o1 (centres undefined),-12%,?,10%,?,-7%
Cc1[nH]nc2c1C(c1cnn(C)c1)C(C#N)=C(N)O2 (centres undefined),?,?,2%,-1%,1%
C=C1CCN(C(Cc2ccccc2)C(=O)NCc2ccc(Cl)c(Cl)c2)S(=O)(=O)c2ccccc21 (centres undefined),.,.,30%,-9%,.
Cc1ccc(S(=O)(=O)N2CCCC2CNC(=O)C(=O)NCCN2CCOCC2)cc1 (centres undefined),-4%,5%,19%,-3%,10%
c1ccc(-c2nc(Sc3ncnc4c3cnn4-c3ccccc3)n[nH]2)cc1,.,32µM*,.,.,4%
NS(=O)(=O)c1ccc(CCNc2ccnc3cc(Cl)ccc23)cc1,2%,-29%,59%,-2%,16%
COC(=O)c1cc(=O)n(CCc2ccccc2)c(=Nc2ccc(F)cc2)s1,1%,7.1µM*,-8%,?,-38%
CCc1nnc(NCC(=O)N2CCc3ccccc32)s1,13%,14µM*,-8%,14%[11.4 µM],?

# Source: PubChem
